Screening data: PubChem, Broad Institute
Myc binder – binders of human c-Myc, primary screen, biochemical, small molecule microarray, anti-His fluorescence; Myc proto-oncogene protein (Homo sapiens), P01106; His-c-Myc binding; calls only; hit rate 1.5% among 17,000;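 active = spot fluorescence over background with P-value below 7% in all four replicate spots, showing protein binding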
mut p53 SMM – binders of human mutant p53, primary screen, biochemical, small molecule microarray, anti-GST fluorescence. mutant tumor protein p53 (GST-tagged), Homo sapiens. hit rate 0.4% among 17,000. small molecule microarray binding. calls only;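 active = compounds whose four printed spots each glow above background more than chance allows, each with a p-value under 7%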
STAT3 binder – STAT3 binders, primary screen, biochemical, small molecule microarray, single point, set 2. Signal transducer and activator of transcription 3 (Homo sapiens), P40763. His-STAT3 binding, anti-His fluorescence. calls only. hit rate 0.2% among 17,000;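 active = compounds whose four printed spots each show fluorescence over background unusually high for their array block, chance value under 7%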
Target sequence (P40763 whole entry, looked up): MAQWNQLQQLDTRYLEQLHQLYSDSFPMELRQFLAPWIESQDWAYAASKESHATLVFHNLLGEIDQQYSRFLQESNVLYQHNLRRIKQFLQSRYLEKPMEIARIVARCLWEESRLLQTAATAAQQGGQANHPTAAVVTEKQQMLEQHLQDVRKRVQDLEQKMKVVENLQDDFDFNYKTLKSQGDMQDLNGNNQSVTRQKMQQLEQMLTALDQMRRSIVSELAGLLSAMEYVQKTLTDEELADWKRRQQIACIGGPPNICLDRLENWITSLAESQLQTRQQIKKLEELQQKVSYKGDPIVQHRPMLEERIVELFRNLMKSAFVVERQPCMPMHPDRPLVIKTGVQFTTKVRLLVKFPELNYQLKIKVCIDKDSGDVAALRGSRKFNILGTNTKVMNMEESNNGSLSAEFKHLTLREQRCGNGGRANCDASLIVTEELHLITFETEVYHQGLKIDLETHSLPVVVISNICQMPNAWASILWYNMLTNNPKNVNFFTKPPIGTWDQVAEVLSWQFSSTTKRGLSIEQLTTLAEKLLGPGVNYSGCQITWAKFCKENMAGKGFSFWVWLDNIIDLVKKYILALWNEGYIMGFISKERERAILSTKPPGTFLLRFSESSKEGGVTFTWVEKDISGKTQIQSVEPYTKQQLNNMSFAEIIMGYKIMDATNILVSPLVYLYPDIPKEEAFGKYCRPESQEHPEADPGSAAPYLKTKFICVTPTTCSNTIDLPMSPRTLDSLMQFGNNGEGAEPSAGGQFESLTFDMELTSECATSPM
NFkB SMM – binders of NF-kB p50 subunit, primary screen, biochemical, small molecule microarray, anti-His fluorescence. hit rate 1.3% among 17,000. Nuclear factor NF-kappa-B p105 subunit (Homo sapiens), P19838. calls only. anti-His fluorescence binding;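 active = spot fluorescence over background significantly raised, with a chance value under 7% in all four replicate spots of the compound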;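 note: probe protein is his-tagged human p50 processed subunit at 1 µg/ml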
Calls only; - = inactive; + = active, no number. In the library only some 2.1% were active in any assay of this set; here they are far more common.

SMILES	Myc binder	mut p53 SMM	STAT3 binder	NFkB SMM
CC(C)NC(=O)Nc1ccc2c(c1)C(=O)N([C@@H](C)CO)C[C@@H](C)[C@H](CN(C)Cc1ccccc1)OCCCC[C@@H](C)O2	-	-	-	-
CC(C)NC(=O)Nc1ccc2c(c1)C(=O)N([C@@H](C)CO)C[C@H](C)[C@@H](CN(C)Cc1ccccc1)OCCCC[C@@H](C)O2	+	-	-	-
C[C@@H]1CN([C@@H](C)CO)C(=O)c2cc(NC(=O)Nc3ccc(C(F)(F)F)cc3)ccc2O[C@@H](C)CCCCO[C@@H]1CN(C)CC1CCCCC1	-	-	-	+
CC(C)NC(=O)Nc1ccc2c(c1)C(=O)N([C@H](C)CO)C[C@H](C)[C@@H](CN(C)Cc1ccccc1)OCCCC[C@H](C)O2	-	-	-	+
CC(=O)OC1C(C)OC(OC2C(CO)OC(OC(=O)[C@]34CCC(C)(C)CC3C3=CCC5[C@@]6(C)CC[C@H](OC7OC(CO)C(OC8OC(CO)C(OC9OCC(O)C(O)C9O)C(O)C8O)C(O)C7O)[C@@](C)(CO)C6CC[C@@]5(C)[C@]3(C)CC4)C(OC3OC(C)C(O)C(O)C3O)C2O)C(O)C1O (stereo partly drawn)	+	-	-	+
COc1cc(S(=O)(=O)n2nnc3ccccc32)c(OC)cc1Cl	+	-	-	-
COc1ccc(NC(=O)CCCN2C(=O)c3ccccc3C2=O)c(OC)c1	-	-	-	-
CC(C)NC(=O)Nc1ccc2c(c1)C(=O)N([C@@H](C)CO)C[C@H](C)[C@H](CN(C)Cc1ccccc1)OCCCC[C@@H](C)O2	-	-	-	-
C/C=C/C/C=C/CCC(=O)[C@H]1O[C@H]1C(N)=O	-	-	-	+
C[C@H](CO)N1C[C@H](C)[C@@H](CN(C)C(=O)CCC(F)(F)F)OCCCC[C@H](C)Oc2ccc(NS(=O)(=O)c3ccccc3)cc2C1=O	-	-	-	-
CC(C)(C)NS(=O)(=O)c1ccc(NC(=O)COc2ccc3ccccc3c2Br)cc1	-	-	-	-
C[C@@H]1CCCCO[C@@H](CN(C)C(=O)CCC(F)(F)F)[C@@H](C)CN([C@H](C)CO)C(=O)c2cc(NS(=O)(=O)c3ccccc3)ccc2O1	-	-	-	-
COC(=O)C(CC#Cc1ccc2c(c1)[C@]1(C(=O)N2)[C@H](C(N)=O)[C@H]2C(=O)O[C@H](c3ccccc3)[C@H](c3ccccc3)N2[C@@H]1c1ccc(OCCO)cc1)C(=O)OC	-	-	-	-
OCCN(CCO)Cc1ccc(Br)cc1	-	+	-	-
Cc1ccc(C)c(NC(=O)Cn2cc([N+](=O)[O-])cn2)c1	-	-	-	-
C[C@@H]1CCCCO[C@@H](CN(C)C(=O)Nc2ccc(C(F)(F)F)cc2)[C@@H](C)CN([C@H](C)CO)C(=O)c2cc(NS(C)(=O)=O)ccc2O1	-	-	-	-
CC(C)NC(=O)N(C)C[C@@H]1OCCCC[C@H](C)Oc2ccc(NC(=O)Nc3ccc(C(F)(F)F)cc3)cc2C(=O)N([C@@H](C)CO)C[C@@H]1C	+	-	-	+
O=C1O[C@H](c2ccccc2)[C@H](c2ccccc2)N2[C@H]1[C@@H](C(=O)N1CCN(c3ncccn3)CC1)[C@]1(C(=O)Nc3ccc(C#CC4=CCCCC4)cc31)[C@H]2c1ccc(OCCO)cc1	-	-	-	-
C[C@H](CO)N1C[C@H](C)[C@H](CN(C)Cc2ccccc2)OCCCC[C@H](C)Oc2ccc(NC(=O)CCCN(C)C)cc2C1=O	-	-	-	+
O=C(CSc1ccc([N+](=O)[O-])cn1)N1CCc2ccccc21	-	-	-	-
C[C@@H]1CCCCO[C@H](CN(C)C)[C@@H](C)CN([C@H](C)CO)C(=O)c2cc(NC(=O)Nc3ccc(C(F)(F)F)cc3)ccc2O1	-	-	-	-
CC(C)NC(=O)Nc1ccc2c(c1)C(=O)N([C@@H](C)CO)C[C@H](C)[C@@H](CN(C)C(=O)Nc1ccccc1)OCCCC[C@@H](C)O2	+	-	-	+
NC(=O)C1CCCN(/[N+]([O-])=N/OCCBr)C1 (stereo not drawn)	-	-	-	-
CCc1ccc(S(=O)(=O)NCC(=O)O)cc1	+	-	-	+
C[C@H](CO)N1C[C@H](C)[C@H](CN(C)S(=O)(=O)c2ccccc2)OCCCC[C@H](C)Oc2ccc(N(C)C)cc2C1=O	-	+	-	+
CC1OC(OC2C(OC(=O)C34CCC(C)(C)CC3C3=CCC5C6(C)CCC(OC7OC(CO)C(OC8OC(C(=O)O)C(OC9OCC(O)C(O)C9O)C(O)C8O)C(O)C7O)C(C)(CO)C6CCC5(C)C3(C)CC4)OC(COC3OCC(O)C(O)C3O)C(O)C2O)C(O)C(O)C1O (stereo not drawn)	-	-	-	-
COc1ccccc1NC(=O)NCCc1ccncc1	-	-	-	-
C[C@H](CO)N1C[C@H](C)[C@H](CN(C)C(=O)Nc2ccc(C(F)(F)F)cc2)OCCCC[C@H](C)Oc2ccc(NC(=O)Nc3ccc(F)cc3)cc2C1=O	-	-	-	+
C[C@@H]1CCCCO[C@@H](CN(C)C(=O)Nc2ccc(C(F)(F)F)cc2)[C@H](C)CN([C@@H](C)CO)C(=O)c2cc(NS(C)(=O)=O)ccc2O1	+	-	-	-
Cc1ccccc1C(=O)Nc1ccc(OCC(=O)O)cc1	-	-	-	-
